Holding throughout (details): mRNA level, 48 h; actives raise or lower the signal
Read-out in test [1]: growth arrest and DNA damage 45 (GADD45A), GADD45A (gene 1647)
The test can be described thus: LTEA_HepaRG_GADD45A: Life Technologies and Expression Analysis (LTEA) Assay for growth arrest and DNA damage 45 (GADD45A) using HepaRG (AID 2283458). The procedure, abridged: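 GADD45A expression was measured by TaqMan qRT-PCR against three housekeeping genes (ACTB, GAPDH, POLR2A) after 48 h treatment of HepaRG cells. Eight-point half-log series up to 100 uM in 0.5% DMSO, run in duplicate.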

Read-out in test [2]: Forkhead box O3 (FOXO3), FOXO3 (gene 2309)
In words: LTEA_HepaRG_FOXO3: Life Technologies and Expression Analysis (LTEA) Assay for Forkhead box O3 (FOXO3) using HepaRG (AID 2283459). Summed up:
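qRT-PCR readout of FOXO3 transcript, normalized to three housekeeping genes (ACTB, GAPDH, POLR2A); gain or loss fitted against 0.5% DMSO vehicle. HepaRG cells, 48 h chemical exposure, 8-point half-log series, top 100 uM.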

Read-out in test [3]: ABC Transporter (ABCB1), ABCB1 (gene 5243)
In words: LTEA_HepaRG_ABCB1: Life Technologies and Expression Analysis (LTEA) Assay for ABC Transporter (ABCB1) using HepaRG (AID 2283460). The procedure, abridged: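 HepaRG, 48 h exposure, 8-pt half-log series from 100 uM, 0.5% DMSO vehicle, duplicates. Readout: ABCB1 transcript by Fluidigm TaqMan qRT-PCR, housekeeping-normalized; bidirectional curve fit vs DMSO baseline.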

Read-out in test [4]: growth arrest and DNA damage 45 (GADD45B), GADD45B (gene 4616)
In words: LTEA_HepaRG_GADD45B: Life Technologies and Expression Analysis (LTEA) Assay for growth arrest and DNA damage 45 (GADD45B) using HepaRG (AID 2283461). The procedure, abridged:
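Differentiated HepaRG cells, plated 48 h then switched to serum-free induction medium, were exposed 48 h in duplicate to eight half-log concentrations from 100 uM in 0.5% DMSO; mRNA quantified by qRT-PCR, normalized to ACTB/GAPDH/POLR2A, bidirectional fit versus DMSO.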

Read-out in test [5]: ABC Transporter (ABCC3), ABCC3 (gene 8714)
In words: LTEA_HepaRG_ABCC3: Life Technologies and Expression Analysis (LTEA) Assay for ABC Transporter (ABCC3) using HepaRG (AID 2283462). Summed up: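 HepaRG cells in serum-free induction medium were exposed for 48 h in duplicate to 8-point half-log concentrations topping at 100 uM in 0.5% DMSO. ABCC3 mRNA was measured by qRT-PCR normalized to ACTB, GAPDH and POLR2A, with bidirectional fitting versus DMSO.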

Read-out in test [6]: ABC Transporter (ABCB11), ABCB11 (gene 8647)
In words: LTEA_HepaRG_ABCB11: Life Technologies and Expression Analysis (LTEA) Assay for ABC Transporter (ABCB11) using HepaRG (AID 2283463). The procedure, abridged:
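HepaRG, 48 h exposure, 8-pt half-log CRC top 100 uM, 0.5% DMSO vehicle, duplicates. Readout: TaqMan qRT-PCR of ABCB11 mRNA, housekeeping-normalized (ACTB/GAPDH/POLR2A). Bidirectional fit vs DMSO baseline.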

Read-out in test [7]: ABC Transporter (ABCC2), ABCC2 (gene 1244)
In words: LTEA_HepaRG_ABCC2: Life Technologies and Expression Analysis (LTEA) Assay for ABC Transporter (ABCC2) using HepaRG (AID 2283464). Summed up: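 HepaRG cells were plated 48 h, switched to serum-free induction medium, then exposed in duplicate for 48 h to 8 concentrations (top 100 uM, half-log steps, 0.5% DMSO). ABCC2 mRNA was measured by qRT-PCR normalized to ACTB/GAPDH/POLR2A; bidirectional fitting versus DMSO.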

Read-out in test [8]: Broad substrate specificity ATP-binding cassette transporter ABCG2 (Homo sapiens) (UniProt Q9UNQ0)
In words: LTEA_HepaRG_ABCG2: Life Technologies and Expression Analysis (LTEA) Assay for ABC Transporter (ABCG2) using HepaRG (AID 2283465). Summed up:
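HepaRG, 48 h exposure, 8-pt half-log series from 100 uM, 0.5% DMSO vehicle, duplicates. Readout: ABCG2 transcript by qRT-PCR (Fluidigm array), housekeeping-normalized; bidirectional curve fit relative to DMSO baseline.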

Read-out in test [9]: ATP-citrate lyase (ACLY), ACLY (gene 47)
In words: LTEA_HepaRG_ACLY: Life Technologies and Expression Analysis (LTEA) Assay for ATP-citrate lyase (ACLY) using HepaRG (AID 2283466). The procedure, abridged: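 qRT-PCR readout of ACLY transcript after 48 h chemical treatment of HepaRG cells; expression normalized to three housekeeping genes. Eight-point half-log series, highest 100 uM, 0.5% DMSO vehicle. Gain or loss fitted against DMSO baseline.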

Read-out in test [10]: Peroxisomal acyl-coenzyme A oxidase 1 (ACOX1) gene, ACOX1 (gene 51)
The test can be described thus: LTEA_HepaRG_ACOX1: Life Technologies and Expression Analysis (LTEA) Assay for Peroxisomal acyl-coenzyme A oxidase 1 (ACOX1) gene using HepaRG (AID 2283467). The procedure, abridged: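 HepaRG, 48 h chemical exposure, 8-pt half-log series from 100 uM top, 0.5% DMSO vehicle, duplicates. Readout: ACOX1 mRNA by Fluidigm qRT-PCR, housekeeping-normalized; bidirectional fit vs DMSO baseline.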

Activity calls are given as the source filed them. How the source made its calls: active means hit-call score of the fitted dose curve at least 0.9, where 1 is the maximum; inactive means score below 0.9.

Chain of Broad substrate specificity ATP-binding cassette transporter ABCG2 (Homo sapiens) (Q9UNQ0 whole entry, looked up): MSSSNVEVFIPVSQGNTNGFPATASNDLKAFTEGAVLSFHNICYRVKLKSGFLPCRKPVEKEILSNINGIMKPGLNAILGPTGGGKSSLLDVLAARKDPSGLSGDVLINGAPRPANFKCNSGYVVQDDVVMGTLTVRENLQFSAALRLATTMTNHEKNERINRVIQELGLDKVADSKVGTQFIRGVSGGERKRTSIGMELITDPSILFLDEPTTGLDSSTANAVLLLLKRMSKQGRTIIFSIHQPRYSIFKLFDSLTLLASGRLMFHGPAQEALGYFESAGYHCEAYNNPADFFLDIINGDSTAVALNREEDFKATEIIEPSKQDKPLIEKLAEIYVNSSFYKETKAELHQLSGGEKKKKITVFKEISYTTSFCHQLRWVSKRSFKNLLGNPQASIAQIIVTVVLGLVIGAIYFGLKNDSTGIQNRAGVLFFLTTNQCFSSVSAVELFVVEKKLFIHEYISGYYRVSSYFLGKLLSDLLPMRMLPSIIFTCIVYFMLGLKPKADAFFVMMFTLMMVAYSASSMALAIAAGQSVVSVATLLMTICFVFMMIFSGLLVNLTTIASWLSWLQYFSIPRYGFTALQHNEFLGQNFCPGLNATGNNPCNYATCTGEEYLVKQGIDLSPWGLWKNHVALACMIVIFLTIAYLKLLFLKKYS

As usually defined, the AC50 is the concentration giving half of the maximal activity seen. As for `CC(C)c1cccc(C(C)C)c1NC(=O)NS(=O)(=O)c1cc(C(C)(C)O)co1`, the result in [1], in test [2], in [4], in [5], in test [6] and in test [9] was inactive. For the same compound, the outcome in [10] was inactive. Besides, the values for the concentration at half-maximal activity (AC50) in [3], in [7] and in test [8] were 6.65 µM (active), 3.34 µM (active) and 12.6 µM (active), respectively.
Consider `CC(=O)[C@@]1(O)CC[C@H]2[C@@H]3CCC4=CC(=O)CC[C@]4(C)[C@H]3CC[C@@]21C`, for which the compound was classed as inactive in [1], in [2], in test [3], in test [4], in [5] and in test [6]. The compound was called inactive in [7], in test [8] and in [10]. The AC50 in test [9] was 39.6 µM (active).
In the case of `CC(=O)OC1CC(C)OC(C)O1` (stereo not given), the call in test [1], in test [2], in test [3], in test [4], in test [5] and in [6] was inactive. Besides, the compound was classed as inactive in [7], in test [8], in [9] and in test [10].
For `O=C(Oc1ccccc1)c1cccc(C(=O)Oc2ccccc2)c1`, the compound was called inactive in test [1], in [2], in [3], in test [4], in [5] and in test [6]. Besides, the result in test [7], in test [8], in [9] and in test [10] was inactive.
`CCCC[C@H]1CN(CC2CCOCC2)C(=O)OC12CCN(C1(C)CCN(C(=O)c3c(C)ncnc3C)CC1)CC2`: the compound was called inactive in test [1], in test [2], in test [3], in test [4], in test [5] and in [6]. The call in test [7], in [8], in test [9] and in [10] was inactive.
In the case of `CCCCCCCCCC[N+](C)(C)[O-]`, the compound was classed as inactive in [1], in test [2], in test [3], in [4], in test [5] and in test [6]. The compound was classed as inactive in test [7], in test [8], in [9] and in test [10].
In the case of `CN(C)C(=O)NC1(c2ccccc2)CCN(CCC[C@]2(c3ccc(Cl)c(Cl)c3)CCCN(C(=O)c3ccccc3)C2)CC1`, the AC50 in test [1] was 12.5 µM (active); in [4], 20.3 µM (active); in test [6], 23.6 µM (active); in test [7] it was 19.4 µM (active). The result in test [2], in test [3], in [5], in test [8], in test [9] and in test [10] was inactive.
`CC(=O)O[C@]1(C(C)=O)CC[C@H]2[C@@H]3C=C(Cl)C4=CC(=O)[C@@H]5C[C@@H]5[C@]4(C)[C@H]3CC[C@@]21C`: the results for the concentration at half-maximal activity (AC50) in test [1], in test [7] and in test [10] were 50 µM (active), 50 µM (active) and 29.2 µM (active), respectively. The compound was called inactive in test [2], in [3], in test [4], in [5], in test [6] and in test [8]. In addition, the compound was classed as inactive in [9].
Turning to `COC(=O)CCCC(=O)OC`, the outcome in test [1], in test [2], in test [3], in test [4], in test [6] and in test [7] was inactive. For the same compound, the outcome in test [8], in test [9] and in test [10] was inactive. The AC50 in test [5] is 0.263 µM (active).
On to `C=CCc1ccc(OC)c(OC)c1`, for which the AC50 in [1] is 9.92 µM (active). Moreover, the compound was classed as inactive in test [2], in test [3], in test [4], in test [5], in test [6] and in test [7]. Also, the compound was classed as inactive in [8], in test [9] and in test [10].
For `CC(=O)OCC(COC(C)=O)OC(C)=O`, the compound was called inactive in test [1], in [2], in test [3], in test [4], in test [5] and in test [6]. Moreover, the compound was classed as inactive in test [7], in test [8], in test [9] and in test [10].
Take `O=C1NC(=O)C(c2ccccc2)(c2ccccc2)N1`: the outcome in [1], in test [2], in test [3], in [4], in test [5] and in test [6] was inactive. Further, the compound was called inactive in test [8], in test [9] and in test [10]. Also, the AC50 in test [7] was 50 µM (active).
As to `CC(=O)S[C@H](C(=O)N[C@H]1Cc2ccccc2[C@H]2CCC[C@@H](C(=O)O)N2C1=O)C(C)C`, the outcome in test [1], in test [2], in test [3], in test [4], in test [5] and in [6] was inactive. Besides, the outcome in [7], in test [8], in [9] and in test [10] was inactive.
With `CCCCCCC(CCCCCCCCCCC(=O)OCC(COC(C)=O)OC(C)=O)OC(C)=O` (stereo not given), the outcome in test [1], in test [2], in test [3], in [4], in test [5] and in test [6] was inactive. The compound was classed as inactive in test [7], in [8], in test [9] and in test [10].
As to `OCC(O)CO`, the result in [1], in test [2], in test [3], in test [4], in test [5] and in test [6] was inactive. For the same compound, the compound was classed as inactive in [7], in test [8], in test [9] and in [10].
`C=CCCCCCCCCCCCC`: the result in [1], in test [2], in [3], in test [4], in [5] and in [6] was inactive. Also, the result in test [7], in test [8], in test [9] and in [10] was inactive.
As to `Cn1cnc2c1c(=O)[nH]c(=O)n2C`, the result in [1], in test [2], in [3], in test [4], in test [5] and in [6] was inactive. The result in test [7], in test [8], in [9] and in [10] was inactive.
For `CCc1cc(C2=C(C(=O)O)N(c3ccccc3C(F)(F)F)S(=O)(=O)c3ccccc32)cc2c1OCO2`, the compound was called inactive in test [1], in test [2], in [4], in test [5] and in test [10]. The concentration at half-maximal activity (AC50) in [3] was 3.3 µM (active); in test [6] it was 32.1 µM (active); in [7] it was 1.64 µM (active); in [8], 23.7 µM (active); in test [9], 65.2 µM (active).
`CC(C)(C)c1ccccc1`: the call in [1], in [2], in test [3], in test [4], in [5] and in [6] was inactive. In addition, the result in [7], in test [8], in test [9] and in test [10] was inactive.
Regarding `Cc1cc(SC2=C(O)C[C@@](CCc3ccc(N)cc3)(C(C)C)OC2=O)c(C(C)(C)C)cc1CO`, the call in [1], in test [2], in test [4], in test [5], in test [8] and in [9] was inactive. For the same compound, the result in test [10] was inactive. The values for the half-maximal activity concentration (AC50) in test [3], in test [6] and in test [7] were 2.44 µM (active), 50 µM (active) and 2.16 µM (active), respectively.
On to `O=C(O)CN(CC(=O)O)CC(=O)O`, for which the compound was classed as inactive in test [1], in [2], in test [3], in test [4], in test [5] and in test [6]. Moreover, the outcome in test [7], in test [8], in test [9] and in test [10] was inactive.
Regarding `O=Cc1ccccc1C=O`, the outcome in [1], in [2], in test [3], in [4], in test [5] and in [6] was inactive. For the same compound, the outcome in [7], in test [8], in test [9] and in test [10] was inactive.
Consider `Cc1c(C)c2c(c(C)c1O)CCC(C)(COc1ccc(CC3SC(=O)NC3=O)cc1)O2` (stereo not given), for which the AC50 was 0.262 µM (active) in [1]; 88.4 µM (active) in test [2]; 37.7 µM (active) in test [4]; 15.8 µM (active) in [6]; 93.7 µM (active) in test [7]; 97.6 µM (active) in [10]. The result in [3], in test [5], in test [8] and in [9] was inactive.
`NCCOCCOCCN`: the result in [1], in [2], in test [3], in test [4], in test [5] and in test [6] was inactive. Also, the result in test [7], in test [9] and in test [10] was inactive. Moreover, the AC50 in [8] was 12.1 µM (active).
